# According to PubChem BioAssay (EPA / NIEHS):
# Inconclusive results are not listed. The source made the active and inactive calls. The calls were made as follows, unless noted: active = hit-call score of the fitted dose curve at least 0.9, where 1 is the maximum; inactive = score below 0.9.
# Legend:
# [1] = ATG_NFI_CIS: Attagene CIS-FACTORIAL HepG2 Assay for human Nuclear Factor I (NFI) (AID 2282989); settings: HepG2 cis-regulatory reporter, NFI response element transcription; actives raise or lower the signal
# Procedure, shortened: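 Transient MRTU transfection of HepG2 → 24 h chemical dosing → total RNA, oligo(dT) RT → PCR, 6-FAM primer extension, HpaI cut → capillary electrophoresis. Endpoint fitted bidirectionally relative to DMSO.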
# [2] = target: Myc proto-oncogene protein (Homo sapiens) (UniProt P01106); experiment: ATG_Myc_CIS: Attagene CIS-FACTORIAL HepG2 Assay for human Myelocytomatosis (Myc) Proto-Oncogene Transcription Factor (AID 2282990); settings: HepG2, Attagene cis-reporter transcription factor activity; actives raise or lower the signal
# Sequence of Myc proto-oncogene protein (Homo sapiens) (P01106 whole entry, looked up): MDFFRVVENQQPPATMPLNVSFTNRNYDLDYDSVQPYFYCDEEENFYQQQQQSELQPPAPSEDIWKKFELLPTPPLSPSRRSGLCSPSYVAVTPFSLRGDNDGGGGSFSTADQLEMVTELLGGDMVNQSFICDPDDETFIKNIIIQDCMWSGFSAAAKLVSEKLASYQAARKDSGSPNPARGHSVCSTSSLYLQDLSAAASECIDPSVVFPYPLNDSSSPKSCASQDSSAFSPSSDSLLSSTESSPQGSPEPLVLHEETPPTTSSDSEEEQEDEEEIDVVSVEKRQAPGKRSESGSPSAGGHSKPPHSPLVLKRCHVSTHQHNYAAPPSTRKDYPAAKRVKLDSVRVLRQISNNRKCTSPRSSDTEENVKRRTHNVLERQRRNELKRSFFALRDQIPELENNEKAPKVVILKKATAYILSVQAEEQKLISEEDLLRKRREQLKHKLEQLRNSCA
# Procedure, shortened: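 Transiently transfected HepG2 cells bearing cis-promoter reporter units for endogenous transcription factors; 24 h exposure. Reporter mRNA measured by RT-PCR, 6-FAM primer extension, HpaI cut and capillary electrophoresis; bidirectional fit relative to DMSO.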
# [3] = ATG_NF_kB_CIS: Attagene CIS-FACTORIAL HepG2 Assay for human Nuclear Factor Kappa B (NF-kB) (AID 2282991); settings: HepG2 Attagene cis-factorial NF-kB reporter mRNA; actives raise or lower the signal
# Procedure, shortened: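 DMSO served as negative control and baseline for bidirectional curve fitting. Transiently transfected HepG2 cells were dosed for 24 h, then reporter transcripts were measured by RT-PCR with capillary electrophoresis detection.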
# [4] = ATG_NRF2_ARE_CIS: Attagene CIS-FACTORIAL HepG2 Assay for human Nuclear Factor Erythroid 2 Related Factor 2 (NFR2) response to Antioxidant Response Elements (ARE) (AID 2282992); settings: HepG2 Attagene ARE/NRF2 reporter, transcription factor activity; actives raise or lower the signal;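 as to AC50: reporter mRNA level measured by RT-PCR and capillary electrophoresis fluorescence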
# Procedure, shortened: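 Transient MRTU transfection of HepG2; 24 h compound exposure; TriZol RNA, RT with oligo(dT), PCR, 6-FAM primer extension, HpaI cut, CE. Bidirectional fit vs DMSO.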
# [5] = target: Cellular tumor antigen p53 (Homo sapiens) (UniProt P04637); experiment: ATG_p53_CIS: Attagene CIS-FACTORIAL HepG2 Assay for human p53 Transcription Factor (AID 2282994); settings: HepG2 p53 cis-element reporter, Attagene mRNA; actives raise or lower the signal
# Sequence of Cellular tumor antigen p53 (Homo sapiens) (P04637 whole entry, looked up): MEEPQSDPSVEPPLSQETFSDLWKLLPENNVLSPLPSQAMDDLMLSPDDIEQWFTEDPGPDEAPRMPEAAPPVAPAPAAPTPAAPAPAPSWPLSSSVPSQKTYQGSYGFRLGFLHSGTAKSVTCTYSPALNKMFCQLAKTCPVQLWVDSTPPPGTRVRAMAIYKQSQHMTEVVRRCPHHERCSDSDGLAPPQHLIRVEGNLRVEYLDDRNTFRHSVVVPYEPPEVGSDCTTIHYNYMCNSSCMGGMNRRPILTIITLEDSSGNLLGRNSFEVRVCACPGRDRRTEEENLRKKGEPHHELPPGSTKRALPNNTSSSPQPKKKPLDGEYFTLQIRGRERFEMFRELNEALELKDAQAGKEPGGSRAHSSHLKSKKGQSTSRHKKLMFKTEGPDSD
# Procedure, shortened: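 HepG2, transient MRTU transfection (cis promoter elements, endogenous TFs); 24 h dosing; RNA isolation, RT-PCR, 6-FAM primer extension, HpaI digest, CE fluorescence; bidirectional fit vs DMSO.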
# [6] = target: human Peroxisome Proliferator-activated Receptor alpha (PPARa), PPARA (gene 5465) (UniProt Q07869); experiment: ATG_PPARa_TRANS: Attagene TRANS-FACTORIAL HepG2 Assay for human Peroxisome Proliferator-activated Receptor alpha (PPARa) (AID 2283001; active = hit-call score of the fitted dose curve at least 0.9, where 1 is the maximum;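 as to AC50: potency for gain of reporter signal over DMSO so agonist or activator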)
# Sequence of human Peroxisome Proliferator-activated Receptor alpha (PPARa), PPARA (gene 5465) (Q07869 whole entry, looked up, the tested form may be a part): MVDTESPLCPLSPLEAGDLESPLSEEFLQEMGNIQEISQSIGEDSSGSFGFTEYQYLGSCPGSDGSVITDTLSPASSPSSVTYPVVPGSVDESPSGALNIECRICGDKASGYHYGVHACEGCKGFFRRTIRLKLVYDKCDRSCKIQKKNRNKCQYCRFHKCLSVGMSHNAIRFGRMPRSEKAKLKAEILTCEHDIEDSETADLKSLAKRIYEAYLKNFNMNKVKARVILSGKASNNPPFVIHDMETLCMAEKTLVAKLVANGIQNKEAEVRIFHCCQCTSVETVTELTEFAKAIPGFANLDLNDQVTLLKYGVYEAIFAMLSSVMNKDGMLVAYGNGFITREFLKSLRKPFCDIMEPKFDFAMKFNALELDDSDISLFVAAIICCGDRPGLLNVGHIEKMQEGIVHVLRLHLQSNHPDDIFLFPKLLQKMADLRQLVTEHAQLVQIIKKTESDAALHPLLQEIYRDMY
# Procedure, shortened: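 Measures transcriptional activity of an exogenous chimeric PPARa-Gal4 protein in transiently transfected HepG2 cells after 24 h dosing. Reporter mRNA quantified via RT-PCR and capillary electrophoresis; DMSO served as negative control.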
# [7] = target: human Peroxisome Proliferator-activated Receptor delta (PPARd), PPARD (gene 5467) (UniProt Q03181); experiment: ATG_PPARd_TRANS: Attagene TRANS-FACTORIAL HepG2 Assay for human Peroxisome Proliferator-activated Receptor delta (PPARd) (AID 2283002; active = hit-call score of the fitted dose curve at least 0.9, where 1 is the maximum)
# Sequence of human Peroxisome Proliferator-activated Receptor delta (PPARd), PPARD (gene 5467) (Q03181 whole entry, looked up, the tested form may be a part): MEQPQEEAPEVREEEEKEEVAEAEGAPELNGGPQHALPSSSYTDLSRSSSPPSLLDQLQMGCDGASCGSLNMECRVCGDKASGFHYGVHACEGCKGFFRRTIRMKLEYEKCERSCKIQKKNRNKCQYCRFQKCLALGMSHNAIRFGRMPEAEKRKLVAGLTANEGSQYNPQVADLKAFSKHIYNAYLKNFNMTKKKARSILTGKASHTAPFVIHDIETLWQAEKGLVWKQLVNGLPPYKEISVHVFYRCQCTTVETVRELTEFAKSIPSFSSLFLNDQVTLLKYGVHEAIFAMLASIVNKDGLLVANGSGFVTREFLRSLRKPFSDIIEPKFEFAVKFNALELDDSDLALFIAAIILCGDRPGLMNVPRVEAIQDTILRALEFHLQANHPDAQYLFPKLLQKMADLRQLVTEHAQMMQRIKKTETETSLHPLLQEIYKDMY
# Procedure, shortened: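 HepG2 cells transiently transfected with GAL4-UAS multiplexed reporter units driven by exogenous chimeric NR-GAL4 proteins; 24 h compound exposure. Reporter mRNA measured by RT-PCR, 6-FAM primer extension, HpaI digestion and capillary electrophoresis; gain of signal fitted relative to DMSO.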
# [8] = target: human Retinoic Acid Receptor beta (RARb), RARB (gene 5915) (UniProt P10826); experiment: ATG_RARb_TRANS: Attagene TRANS-FACTORIAL HepG2 Assay for human Retinoic Acid Receptor beta (AID 2283004; active = hit-call score of the fitted dose curve at least 0.9, where 1 is the maximum)
# Sequence of human Retinoic Acid Receptor beta (RARb), RARB (gene 5915) (P10826 whole entry, looked up, the tested form may be a part): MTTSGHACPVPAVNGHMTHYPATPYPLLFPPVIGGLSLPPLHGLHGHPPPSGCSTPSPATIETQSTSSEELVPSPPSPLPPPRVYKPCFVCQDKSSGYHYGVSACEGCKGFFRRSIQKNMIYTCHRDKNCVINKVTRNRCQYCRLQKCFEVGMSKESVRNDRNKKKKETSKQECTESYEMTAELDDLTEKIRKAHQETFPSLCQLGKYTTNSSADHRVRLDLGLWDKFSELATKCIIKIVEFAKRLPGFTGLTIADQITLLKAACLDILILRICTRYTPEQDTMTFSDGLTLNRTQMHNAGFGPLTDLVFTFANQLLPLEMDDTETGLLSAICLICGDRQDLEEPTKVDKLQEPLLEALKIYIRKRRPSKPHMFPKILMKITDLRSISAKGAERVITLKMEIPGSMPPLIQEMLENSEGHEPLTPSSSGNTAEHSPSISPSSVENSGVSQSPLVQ
# Procedure, shortened: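 Induction of reporter mRNA from a chimeric RARb-Gal4 construct was measured by RT-PCR, FAM labelling, HpaI digestion and capillary electrophoresis. Measurements followed 24 h compound treatment of transiently transfected human HepG2 liver cells, with DMSO as baseline.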
# [9] = target: Nuclear receptor subfamily 1 group I member 2 (Homo sapiens) (UniProt O75469); experiment: ATG_PXR_TRANS: Attagene TRANS-FACTORIAL HepG2 Assay for human Pregnane X Receptor (PXR) (AID 2283008; active = hit-call score of the fitted dose curve at least 0.9, where 1 is the maximum)
# Sequence of Nuclear receptor subfamily 1 group I member 2 (Homo sapiens) (O75469 whole entry, looked up, the tested form may be a part): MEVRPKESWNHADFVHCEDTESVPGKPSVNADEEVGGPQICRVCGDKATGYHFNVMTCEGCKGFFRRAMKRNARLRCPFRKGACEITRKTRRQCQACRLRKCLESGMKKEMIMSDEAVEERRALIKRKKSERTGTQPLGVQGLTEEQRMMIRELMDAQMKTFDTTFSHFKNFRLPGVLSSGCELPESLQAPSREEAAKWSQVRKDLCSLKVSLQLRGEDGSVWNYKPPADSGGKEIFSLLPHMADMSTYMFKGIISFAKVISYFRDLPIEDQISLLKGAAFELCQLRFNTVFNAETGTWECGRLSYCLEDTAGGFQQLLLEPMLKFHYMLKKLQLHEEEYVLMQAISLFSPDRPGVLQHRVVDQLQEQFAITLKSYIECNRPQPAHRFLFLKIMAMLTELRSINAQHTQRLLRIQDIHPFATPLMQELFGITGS
# Procedure, shortened: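 Read-out is fluorescence of labelled reporter cDNA fragments separated by capillary electrophoresis after RT-PCR and HpaI digestion. Source: HepG2 cells carrying PXR-GAL4/UAS reporter constructs, treated 24 h; activity fitted upward relative to DMSO.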
# [10] = target: human Retinoic Acid Receptor gamma (RARg), RARG (gene 5916) (UniProt P13631); experiment: ATG_RARg_TRANS: Attagene TRANS-FACTORIAL HepG2 Assay for human Retinoic Acid Receptor gamma (RARg) (AID 2283009; active = hit-call score of the fitted dose curve at least 0.9, where 1 is the maximum)
# Sequence of human Retinoic Acid Receptor gamma (RARg), RARG (gene 5916) (P13631 whole entry, looked up, the tested form may be a part): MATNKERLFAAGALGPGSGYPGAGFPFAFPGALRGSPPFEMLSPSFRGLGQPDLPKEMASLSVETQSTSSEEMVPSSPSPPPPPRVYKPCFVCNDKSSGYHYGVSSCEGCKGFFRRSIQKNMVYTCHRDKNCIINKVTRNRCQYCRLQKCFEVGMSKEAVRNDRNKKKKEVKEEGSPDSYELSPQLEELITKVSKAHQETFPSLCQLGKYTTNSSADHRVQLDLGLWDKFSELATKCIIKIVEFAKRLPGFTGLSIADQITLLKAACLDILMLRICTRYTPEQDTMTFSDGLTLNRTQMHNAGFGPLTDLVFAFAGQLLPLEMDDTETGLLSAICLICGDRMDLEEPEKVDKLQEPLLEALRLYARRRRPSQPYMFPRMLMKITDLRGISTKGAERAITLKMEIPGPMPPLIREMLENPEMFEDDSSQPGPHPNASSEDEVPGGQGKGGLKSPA
# Procedure, shortened: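 HepG2 cells transiently transfected with multiplexed reporter units expressing chimeric RARg-GAL4 and GAL4-UAS-driven reporters; 24 h compound exposure. Reporter mRNA quantified by RT-PCR with fluorescent labelling and capillary electrophoresis; gain-of-signal fitted relative to DMSO baseline.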
# [11] = ATG_Oct_MLP_CIS: Attagene CIS-FACTORIAL HepG2 Assay for human Octamer-Binding Transcription Factor (Oct) (AID 2282993); settings: HepG2 Attagene cis-factorial Oct reporter, mRNA; actives raise or lower the signal
# Procedure, shortened: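 Transient MRTU transfection of HepG2 → 24 h compound treatment → RNA isolation, reverse transcription, PCR → 6-FAM primer extension, HpaI digest → capillary electrophoresis. Activity fitted both directions against DMSO.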
# [12] = target: Peroxisome proliferator-activated receptor gamma (Homo sapiens) (UniProt P37231); experiment: ATG_PPARg_TRANS: Attagene TRANS-FACTORIAL HepG2 Assay for human Peroxisome Proliferator-activated Receptor-gamma (PPARg) (AID 2283007; active = hit-call score of the fitted dose curve at least 0.9, where 1 is the maximum)
# Sequence of Peroxisome proliferator-activated receptor gamma (Homo sapiens) (P37231 whole entry, looked up, the tested form may be a part): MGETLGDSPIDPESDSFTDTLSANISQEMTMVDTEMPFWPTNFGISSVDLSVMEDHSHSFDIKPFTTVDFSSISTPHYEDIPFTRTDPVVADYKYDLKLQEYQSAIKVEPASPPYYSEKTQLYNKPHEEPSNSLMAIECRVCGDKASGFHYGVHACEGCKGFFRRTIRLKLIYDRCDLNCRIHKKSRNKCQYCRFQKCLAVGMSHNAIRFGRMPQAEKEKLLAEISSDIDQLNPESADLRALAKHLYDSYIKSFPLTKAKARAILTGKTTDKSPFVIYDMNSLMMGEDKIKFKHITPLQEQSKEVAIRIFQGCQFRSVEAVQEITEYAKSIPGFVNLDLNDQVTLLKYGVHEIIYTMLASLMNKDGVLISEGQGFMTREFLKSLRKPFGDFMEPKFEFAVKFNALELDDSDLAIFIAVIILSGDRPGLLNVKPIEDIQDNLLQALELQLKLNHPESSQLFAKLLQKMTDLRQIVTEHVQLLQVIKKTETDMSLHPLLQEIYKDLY
# Procedure, shortened: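 Chimeric NR-Gal4 transactivation is measured in transiently transfected HepG2 cells by reporter mRNA induction at 24 h. Detection uses RT-PCR with fluorescent labelling and capillary electrophoresis; DMSO defines baseline.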
# [13] = target: human RAR-related Orphan Receptor beta (RORb), RORB (gene 6096) (UniProt Q92753); experiment: ATG_RORb_TRANS: Attagene TRANS-FACTORIAL HepG2 Assay for human RAR-related Orphan Receptor beta (RORb) (AID 2283010; active = hit-call score of the fitted dose curve at least 0.9, where 1 is the maximum)
# Sequence of human RAR-related Orphan Receptor beta (RORb), RORB (gene 6096) (Q92753 whole entry, looked up, the tested form may be a part): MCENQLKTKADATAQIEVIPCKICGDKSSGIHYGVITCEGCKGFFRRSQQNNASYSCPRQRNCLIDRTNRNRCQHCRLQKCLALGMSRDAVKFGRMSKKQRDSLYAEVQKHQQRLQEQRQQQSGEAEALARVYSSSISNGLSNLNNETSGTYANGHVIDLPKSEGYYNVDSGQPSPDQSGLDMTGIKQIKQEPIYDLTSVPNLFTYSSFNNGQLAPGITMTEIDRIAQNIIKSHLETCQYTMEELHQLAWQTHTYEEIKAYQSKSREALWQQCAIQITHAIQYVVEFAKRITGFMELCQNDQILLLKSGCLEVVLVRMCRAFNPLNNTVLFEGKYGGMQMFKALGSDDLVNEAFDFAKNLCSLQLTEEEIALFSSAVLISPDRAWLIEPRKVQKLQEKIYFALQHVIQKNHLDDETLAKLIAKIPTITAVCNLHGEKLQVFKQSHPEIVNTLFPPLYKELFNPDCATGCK
# Procedure, shortened: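 HepG2 cells were transiently transfected with multiplexed GAL4-UAS reporter units expressing chimeric nuclear receptor–GAL4 proteins, then dosed for 24 h. Reporter mRNA was quantified by RT-PCR with fluorescent labelling and capillary electrophoresis; gain of signal was fitted relative to DMSO.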
# [14] = BSK_3C_TissueFactor: BioMAP Diversity Plus: 3C Assay for Tissue Factor Biomarker Activity (AID 2282997); settings: BioMAP 3C HUVEC, tissue factor biomarker readout; actives raise or lower the signal
# Procedure, shortened: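 Dosing of human umbilical vein endothelial cells preceded a 24 h incubation. Tissue Factor was then read by ELISA, with increases and decreases both scored relative to DMSO controls.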
# [15] = BSK_3C_uPAR: BioMAP Diversity Plus: 3C Assay for Urokinase-type plasminogen activator receptor (uPAR) Biomarker Activity (AID 2282998); settings: BioMAP 3C HUVEC, uPAR biomarker ELISA; actives raise or lower the signal
# Procedure, shortened: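 ELISA readout of uPAR on human vascular endothelium (umbilical vein primary cells), taken 24 h after chemical dosing. Increases and decreases are both fitted relative to DMSO vehicle.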
# [16] = BSK_3C_VCAM1: BioMAP Diversity Plus: 3C Assay for Vascular cell adhesion molecule 1 (VCAM1) Biomarker Activity (AID 2282999); settings: BioMAP 3C HUVEC, VCAM1 ELISA, cytokine-stimulated; actives raise or lower the signal
# Procedure, shortened: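 Human umbilical vein endothelial cells (3C system), biomarker read by ELISA 24 h after dosing; bidirectional fit against DMSO baseline. Cytotoxicity tracked by SRB total-protein staining in parallel cultures at biomarker time.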
# [17] = BSK_4H_Eotaxin3: BioMAP Diversity Plus: 4H Assay for Eotaxin 3 Biomarker Activity (AID 2283000); settings: primary human endothelial cells (HUVEC); actives raise or lower the signal
# Procedure, shortened: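 Human umbilical vein endothelial cells (BSK_4H system) dosed with test chemical; Eotaxin-3 (CCL26) measured by ELISA 24 h after dosing. Bidirectional curve fitting relative to DMSO negative control as baseline.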
# [18] = read-out: Intercellular Adhesion Molecule 1 (ICAM1), ICAM1 (gene 3383); experiment: BSK_3C_ICAM1: BioMAP Diversity Plus: 3C Assay for Intercellular Adhesion Molecule 1 (ICAM1) Biomarker Activity (AID 2283003); settings: primary human endothelial cells (HUVEC); actives raise or lower the signal
# Procedure, shortened: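 Primary human umbilical vein endothelial cells in the BioMAP 3C system were exposed to chemicals for 24 h, then ICAM-1 was quantified by ELISA. Activity was fitted bidirectionally against the DMSO negative control baseline.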
# [19] = target: Retinoic acid receptor alpha (Homo sapiens) (UniProt P10276); experiment: ATG_RARa_TRANS: Attagene TRANS-FACTORIAL HepG2 Assay for human Retinoic Acid Receptor alpha (RARa) (AID 2283005; active = hit-call score of the fitted dose curve at least 0.9, where 1 is the maximum)
# Sequence of Retinoic acid receptor alpha (Homo sapiens) (P10276 whole entry, looked up, the tested form may be a part): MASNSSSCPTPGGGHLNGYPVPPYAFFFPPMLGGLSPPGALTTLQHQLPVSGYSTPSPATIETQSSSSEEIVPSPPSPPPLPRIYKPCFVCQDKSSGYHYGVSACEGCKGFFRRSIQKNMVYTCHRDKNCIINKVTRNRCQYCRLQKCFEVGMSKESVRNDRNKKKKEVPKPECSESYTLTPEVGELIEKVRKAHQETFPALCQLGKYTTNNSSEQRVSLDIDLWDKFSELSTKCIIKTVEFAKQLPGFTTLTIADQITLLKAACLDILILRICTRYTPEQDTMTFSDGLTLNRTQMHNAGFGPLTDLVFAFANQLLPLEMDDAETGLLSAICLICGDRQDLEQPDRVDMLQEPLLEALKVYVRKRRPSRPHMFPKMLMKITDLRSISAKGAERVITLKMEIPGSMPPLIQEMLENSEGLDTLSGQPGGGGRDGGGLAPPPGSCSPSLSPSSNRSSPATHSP
# Procedure, shortened: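 HepG2 transiently transfected with multiplex GAL4-UAS reporter units including a human RARa–GAL4 chimera; 24 h compound exposure. Reporter mRNA quantified by RT-PCR, 6-FAM labeling and capillary electrophoresis; gain of signal versus DMSO.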
# [20] = BSK_3C_Proliferation: Cell Proliferation Assessment in the BioMAP Diversity Plus: 3C Assay (AID 2283006); settings: primary human endothelial cells (HUVEC);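 also: potency may reflect either rise or fall in cell number versus DMSO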
# Procedure, shortened: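 Human umbilical vein endothelial cells were grown sub-confluent and exposed to chemical for 48 h, then fixed with 10% TCA and stained with 0.1% sulforhodamine B; absorbance at 560 nm gave relative cell number, fitted bidirectionally against DMSO baseline.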
smiles,measurement,setting,value
CC=CCO,outcome,[1],inactive
same,outcome,[2],inactive
same,outcome,[3],inactive
same,outcome,[4],inactive
same,outcome,[5],inactive
same,outcome,[6],inactive
same,outcome,[7],inactive
same,outcome,[8],inactive
same,outcome,[9],inactive
same,outcome,[10],inactive
CC(C)(C)c1n[nH]c(=O)n(N)c1=O,outcome,[1],inactive
same,outcome,[2],inactive
same,outcome,[3],inactive
same,outcome,[4],inactive
same,outcome,[11],inactive
same,outcome,[8],inactive
same,outcome,[12],inactive
same,outcome,[9],inactive
same,outcome,[10],inactive
O=C1c2ccccc2C(=O)C1c1nc2ccccc2c(Br)c1O,outcome,[1],inactive
same,outcome,[2],inactive
same,AC50,[3],28.4 µM (active)
same,AC50,[4],1.83 µM (active)
same,outcome,[5],inactive
same,outcome,[7],inactive
same,AC50,[12],11.5 µM (active)
same,outcome,[9],inactive
same,outcome,[13],inactive
c1cc(N(CC2CO2)CC2CO2)ccc1OCC1CO1 (configuration not stated),AC50,[1],27 µM (active)
same,AC50,[2],163 µM (active)
same,AC50,[3],48.4 µM (active)
same,AC50,[4],25.4 µM (active)
same,AC50,[11],20.3 µM (active)
same,outcome,[12],inactive
same,outcome,[9],inactive
same,outcome,[10],inactive
CCN(Cc1cccc(S(=O)(=O)O)c1)c1ccc(C(=C2C=CC(=[N+](CC)Cc3cccc(S(=O)(=O)[O-])c3)C=C2)c2ccccc2)cc1,outcome,[1],inactive
same,outcome,[2],inactive
same,outcome,[3],inactive
same,AC50,[4],112 µM (active)
same,outcome,[5],inactive
same,outcome,[7],inactive
same,AC50,[12],31.1 µM (active)
same,outcome,[9],inactive
O=S(=O)(Oc1ccc(Cl)cc1Cl)c1ccccc1,outcome,[1],inactive
same,outcome,[2],inactive
same,outcome,[3],inactive
same,AC50,[4],11.5 µM (active)
same,outcome,[11],inactive
same,outcome,[7],inactive
same,AC50,[12],29.5 µM (active)
same,AC50,[9],2.19 µM (active)
O=C1CCC(=O)N1Cl,outcome,[1],inactive
same,outcome,[2],inactive
same,outcome,[3],inactive
same,outcome,[4],inactive
same,outcome,[11],inactive
same,outcome,[7],inactive
same,outcome,[9],inactive
CN(C)c1ccc(N=Nc2ccccc2C(=O)O)cc1,outcome,[1],inactive
same,outcome,[2],inactive
same,outcome,[3],inactive
same,AC50,[4],4.76 µM (active)
same,AC50,[5],66.4 µM (active)
same,AC50,[6],23.2 µM (active)
same,outcome,[7],inactive
same,AC50,[12],27.5 µM (active)
CCCCC(CC)COC(=O)c1ccccc1O (configuration not stated),outcome,[1],inactive
same,outcome,[2],inactive
same,outcome,[3],inactive
same,outcome,[11],inactive
same,outcome,[5],inactive
same,AC50,[14],1.8 µM (active)
same,AC50,[15],17.9 µM (active)
same,outcome,[16],inactive
same,AC50,[17],15.2 µM (active)
same,outcome,[7],inactive
same,outcome,[18],inactive
same,outcome,[8],inactive
same,outcome,[19],inactive
same,AC50,[20],17.3 µM (active)
same,outcome,[12],inactive
same,outcome,[9],inactive
same,outcome,[13],inactive
C=CC(=O)NC(C)(C)CS(=O)(=O)O,outcome,[1],inactive
same,outcome,[2],inactive
same,outcome,[3],inactive
same,outcome,[4],inactive
same,outcome,[5],inactive
same,outcome,[19],inactive
same,outcome,[12],inactive
same,outcome,[13],inactive
CCCCCCCCCCCCCCCCCC#N,outcome,[1],inactive
same,outcome,[2],inactive
same,outcome,[3],inactive
same,outcome,[11],inactive
same,outcome,[5],inactive
same,outcome,[6],inactive
same,outcome,[7],inactive
same,outcome,[19],inactive
same,outcome,[12],inactive
same,outcome,[9],inactive
same,outcome,[10],inactive
same,outcome,[13],inactive
CCCCCCCC/C=C\CCCCCCCC(=O)OCCO,outcome,[1],inactive
same,outcome,[2],inactive
same,AC50,[3],68.1 µM (active)
same,AC50,[4],40.8 µM (active)
same,outcome,[7],inactive
same,AC50,[12],4.78 µM (active)
same,outcome,[9],inactive
O=C(O)C(c1ccc(Cl)cc1)c1ccc(Cl)cc1,outcome,[1],inactive
same,outcome,[2],inactive
same,outcome,[3],inactive
same,outcome,[4],inactive
same,outcome,[11],inactive
same,outcome,[9],inactive
